Laboratory results: PubChem BioAssay (Tox21)
Records with an inconclusive call do not appear. Active and inactive are the calls of the source. Unless noted, the call rests on the fitted dose curve; in most records, active means well fitted curve in the direction sought with a large enough effect in the repeat runs; inconclusive means weak or mixed curves; inactive means no such curve, though single readings can be large; an effect the other way counts as inactive or inconclusive.

Tests used:
[1] = A CellTox Green Cytotoxicity Assay to monitor cytotoxicity in HepG2 cells - 8 hour (AID 1224890); further: nearly all actives have a fitted effect of over 45% in size
In short: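 Cells and non-lytic dye reagent are dispensed together (600 HepG2 cells/well) and incubated 5 h before DMSO compound transfer. Kinetic fluorescence is then recorded in the same wells during 40 h at 37 C.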

[2] = qHTS assay to identify small molecule antagonists of the estrogen receptor alpha (ER-alpha) signaling pathway using the BG1 cell line in the presence of 0.1 nM 17-beta-estradiol - cell viability counter screen (AID 1259241); further: nearly all actives have a fitted effect of over 40% in size
In short: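 Following 5 days in phenol red-free medium with charcoal-stripped serum, VM7Luc4E2 cells received test compounds alongside 0.1 nM 17beta-estradiol (final) at 37C for 22 hr. Live cells were then quantified via protease-substrate fluorescence.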

[3] = qHTS assay to identify small molecule antagonists of the androgen receptor (AR) signaling pathway using the MDA cell line in the presence of 0.5 nM R1881 - cell viability counter screen (AID 1259242); further: nearly all actives have a fitted effect of over 45% in size
In short: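 Steps: plate MDA-kb2 cells, rest 5 hr at 37C without CO2; pin in compounds in DMSO; add R1881 to 0.5 nM final; incubate 16 hr; add CellTiter-Fluor, 30 min; read fluorescence.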

[4] = qHTS assay to identify small molecule HDAC inhibitors (AID 1259364); further: potency means the concentration at half of the fitted maximal effect;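 further: wild-type HCT-116 cells with endogenous class I/II HDAC activity; nearly all actives have a fitted effect of over 45% in size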
In short: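 Cells (HCT-116, wild type) are seeded at 1,500 per well, incubated overnight, treated with compound in DMSO for 2 hr, then developed with HDAC-Glo I/II reagent for 30 min at room temperature.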

[5] = qHTS assay to identify small molecule HDAC inhibitors - cell viability counter screen (AID 1259365); further: series mostly up to about 92 µM; nearly all actives have a fitted effect of over 50% in size
In short: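 HCT-116 wild-type, overnight attachment; 2hr drug exposure, 37C; CellTiter-Glo luminescent ATP readout after 30min RT.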

[6] = qHTS assay to identify small molecule agonists of the sonic hedgehog signaling (Shh) pathway - cell viability counter screen (AID 1259366); further: nearly all actives have a fitted effect of over 50% in size
In short: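 Compounds in DMSO were pin-transferred onto 3T3 Gli1-Luc cells that had settled 4hr; plates then stood 24hr at 37C and 5% CO2. One hour before the end, CellTiter-Fluor was added and fluorescence recorded.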

[7] = qHTS assay to identify small molecule antagonists of the sonic hedgehog signaling (Shh) pathway - cell viability counter screen (AID 1259367); further: nearly all actives have a fitted effect of over 55% in size
In short: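 Viability was read by CellTiter-Fluor fluorescence in the same wells, reagent added 23 hr into compound treatment and incubated 1 hr at 37C. The 3T3 Gli1-Luc reporter cells (2,000/well) received conditioned medium after compound and ran 24 hr.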

[8] = qHTS assay to identify small molecule agonists of the sonic hedgehog signaling (Shh) pathway (AID 1259368; calls by dose curve;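 further: NIH/3T3-derived 3T3Gli1-Luc cells carrying a stable Gli1-driven firefly luciferase reporter; series mostly up to about 92 µM; nearly all actives have a fitted effect of over 15% in size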)
In short: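 Cells of a mouse NIH/3T3 clone stably expressing luciferase under the Gli1 transcriptional response element are exposed to test chemicals for 24 hr at 37 C. Pathway activation is detected as a rise in luminescence.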

[9] = qHTS assay to identify small molecule antagonists of the sonic hedgehog signaling (Shh) pathway (AID 1259369; calls by dose curve; further: nearly all actives have a fitted effect of over 45% in size; further: potency means the concentration at half of the fitted maximal effect)
In short: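 Cells are plated and held 4hr at 37 C, compounds (DMSO) are pinned in, conditioned medium is added to stimulate the pathway, and after 24hr luciferase reagent is added for 30min before luminescence is read.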

[10] = qHTS assay to identify small molecule agonists of the androgen receptor (AR) signaling pathway in the presence of an antagonist - cell viability counter screen (AID 1259379);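 further: MDA-kb2 human breast cancer cells carrying an MMTV luciferase reporter; series mostly up to about 92 µM; nearly all actives have a fitted effect of over 25% in size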
In short: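 Cytotoxicity is assessed by CellTiter-Fluor in MDA-kb2 cells carrying an MMTV-driven luciferase reporter. Cells receive 3.0uM nilutamide plus compounds at 15 concentrations and incubate 16 hr at 37C without CO2 before fluorescence reading.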

[11] = qHTS assay to identify small molecule antagonists of the estrogen receptor beta (ER-beta) signaling pathway - cell viability counter screen (AID 1259382); further: nearly all actives have a fitted effect of over 55% in size; further: potency means the concentration at half of the fitted maximal effect
In short: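 Cytotoxicity counter screen multiplexed with the beta-lactamase antagonist assay: GripTite HEK293T ER-beta-bla cells were treated 16 hr with test chemicals in the presence of 1nM 17-beta-estradiol, and viability was measured by CellTiter-Glo.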

[12] = molecular target: Estrogen receptor (Homo sapiens) (UniProt P03372); assay: qHTS assay to identify small molecule antagonists of the estrogen receptor alpha (ER-alpha) signaling pathway using the BG1 cell line in the presence of 0.1 nM 17-beta-estradiol (AID 1259244); further: nearly all actives have a fitted effect of over 50% in size
In short: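 Antagonist mode: compounds in DMSO are pinned onto VM7Luc4E2 reporter cells, 0.1 nM final 17beta-estradiol is added, and after 22 h at 37C luciferase luminescence is measured with ONE-Glo.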

[13] = qHTS assay to identify small molecule phospholipidosis (PLD) inducers (AID 1259344; active means well fitted curve in the direction sought with a large enough effect; an effect the other way counts as inactive or inconclusive)
In short: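 Phospholipid accumulation was scored by imaging: fixed, Hoechst-counterstained HepG2 cells stained with LipidTOX Red after 24 h compound exposure at 37 C. Read-outs were pit count and pit intensity per well or per cell, with amiodarone and DMSO controls.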

[14] = molecular target: Estrogen receptor beta (Homo sapiens) (UniProt Q92731); assay: qHTS assay to identify small molecule agonists of the estrogen receptor beta (ER-beta) signaling pathway (AID 1259377; active means well fitted activation curve with a large enough effect in the signal ratio in the repeat runs, not every such curve was filed as active; the % refers to the signal ratio)
In short: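 qHTS in ER-beta-UAS-bla HEK293T cells: 6 hr settling, then 16 hr compound at 37C, then LiveBLAzer substrate 2 h at RT before fluorescence reading.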

[15] = molecular target: Estrogen receptor beta (Homo sapiens) (UniProt Q92731); assay: qHTS assay to identify small molecule antagonists of the estrogen receptor beta (ER-beta) signaling pathway (AID 1259378; active means well fitted inhibition curve with a large enough effect in the signal ratio in the repeat runs, not every such curve was filed as active; the % refers to the signal ratio)
In short: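 Antagonist mode: compounds added to beta-lactamase reporter HEK293T ER-beta-UAS cells stimulated with E2 (1nM final), 16 hr at 37C. LiveBLAzer B/G FRET substrate, 2 hours room temperature, fluorescence read-out.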

[16] = qHTS assay to identify small molecule agonists of the estrogen receptor beta (ER-beta) signaling pathway - cell viability counter screen (AID 1259380); further: nearly all actives have a fitted effect of over 30% in size; further: potency means the concentration at half of the fitted maximal effect
In short: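 Cytotoxicity is measured in parallel with the reporter screen: after 16 hr compound exposure at 37C and a 2 hr LiveBLAzer step, CellTiter-Glo is added to the same ER-beta-UAS-bla HEK293T wells and luminescence read after 30 min.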

[17] = molecular target: Estrogen receptor (Homo sapiens) (UniProt P03372); assay: qHTS assay to identify small molecule agonists of the estrogen receptor alpha (ER-alpha) signaling pathway in the presence of an antagonist (AID 1259383; calls by dose curve; further: top concentration of the series differs between compounds; nearly all actives have a fitted effect of over 15% in size)
In short: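 Agonist-mode confirmation in the presence of the ER antagonist ICI-182,780 at 10.0nM final. Breast-derived VM7Luc4E2 reporter cells were exposed to compounds for 22hr, and ERE-driven luciferase was quantified by luminescence.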

[18] = qHTS assay to identify small molecule agonists or antagonists of the thyroid stimulating hormone receptor (TSHR) signaling pathway - wild type cell line counter screen (AID 1259384; calls by dose curve)
In short: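 Counter screen in untransfected Hek293: compounds (15-point titration, triplicate) plus phosphodiesterase inhibitor Ro20-1724 added after 18 h plating; 30 min RT. Intracellular cAMP via competitive d2/cryptate immunoassay, 1 h incubation.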

[19] = molecular target: Androgen receptor (Homo sapiens) (UniProt P10275); assay: qHTS assay to identify small molecule antagonists of the androgen receptor (AR) signaling pathway using the MDA cell line in the presence of 0.5 nM R1881 (AID 1259243); further: nearly all actives have a fitted effect of over 50% in size
In short: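 Stably transfected MDA-kb2 cells express luciferase from an MMTV promoter bearing both AR and GR response elements. Compounds plus 0.5 nM R1881 (final) were incubated 16 hr at 37C without CO2, then luminescence measured.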

[20] = molecular target: Androgen receptor (Homo sapiens) (UniProt P10275); assay: qHTS assay to identify small molecule agonists of the androgen receptor (AR) signaling pathway in the presence of an antagonist (AID 1259381; calls by dose curve; further: nearly all actives have a fitted effect of over 15% in size)
In short: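 Agonist-mode confirmation screen: human MDA-kb2 cells stably expressing luciferase under an MMTV promoter bearing AR and GR response elements, co-treated with 3.0uM nilutamide (final). Luminescence measured after 16hr compound incubation.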

Measured: Potency

Sequence of Androgen receptor (Homo sapiens) (P10275 whole entry, looked up): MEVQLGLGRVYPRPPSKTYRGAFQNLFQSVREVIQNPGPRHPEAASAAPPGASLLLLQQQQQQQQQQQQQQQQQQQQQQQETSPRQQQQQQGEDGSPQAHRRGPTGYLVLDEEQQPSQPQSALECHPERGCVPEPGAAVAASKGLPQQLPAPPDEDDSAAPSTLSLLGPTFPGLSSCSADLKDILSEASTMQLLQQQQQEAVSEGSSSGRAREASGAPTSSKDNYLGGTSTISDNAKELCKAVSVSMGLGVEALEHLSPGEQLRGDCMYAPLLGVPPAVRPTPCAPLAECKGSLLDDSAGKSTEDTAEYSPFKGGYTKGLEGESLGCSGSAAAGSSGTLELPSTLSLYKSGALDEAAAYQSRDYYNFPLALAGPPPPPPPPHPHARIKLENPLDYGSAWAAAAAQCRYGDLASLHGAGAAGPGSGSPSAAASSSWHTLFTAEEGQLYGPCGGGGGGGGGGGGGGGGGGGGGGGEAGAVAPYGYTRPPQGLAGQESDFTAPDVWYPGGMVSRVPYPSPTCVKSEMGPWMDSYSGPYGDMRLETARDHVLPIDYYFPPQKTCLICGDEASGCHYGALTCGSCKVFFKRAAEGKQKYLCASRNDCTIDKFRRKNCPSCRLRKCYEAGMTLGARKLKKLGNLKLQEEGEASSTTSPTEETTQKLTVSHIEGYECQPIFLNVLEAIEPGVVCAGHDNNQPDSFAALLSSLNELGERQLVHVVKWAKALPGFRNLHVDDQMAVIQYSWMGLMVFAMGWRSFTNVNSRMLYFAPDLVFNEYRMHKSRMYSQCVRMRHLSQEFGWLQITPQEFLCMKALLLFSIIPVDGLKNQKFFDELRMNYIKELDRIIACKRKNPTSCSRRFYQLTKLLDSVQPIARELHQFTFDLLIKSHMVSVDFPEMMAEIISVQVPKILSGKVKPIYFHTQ
Sequence of Estrogen receptor (Homo sapiens) (P03372 whole entry, looked up): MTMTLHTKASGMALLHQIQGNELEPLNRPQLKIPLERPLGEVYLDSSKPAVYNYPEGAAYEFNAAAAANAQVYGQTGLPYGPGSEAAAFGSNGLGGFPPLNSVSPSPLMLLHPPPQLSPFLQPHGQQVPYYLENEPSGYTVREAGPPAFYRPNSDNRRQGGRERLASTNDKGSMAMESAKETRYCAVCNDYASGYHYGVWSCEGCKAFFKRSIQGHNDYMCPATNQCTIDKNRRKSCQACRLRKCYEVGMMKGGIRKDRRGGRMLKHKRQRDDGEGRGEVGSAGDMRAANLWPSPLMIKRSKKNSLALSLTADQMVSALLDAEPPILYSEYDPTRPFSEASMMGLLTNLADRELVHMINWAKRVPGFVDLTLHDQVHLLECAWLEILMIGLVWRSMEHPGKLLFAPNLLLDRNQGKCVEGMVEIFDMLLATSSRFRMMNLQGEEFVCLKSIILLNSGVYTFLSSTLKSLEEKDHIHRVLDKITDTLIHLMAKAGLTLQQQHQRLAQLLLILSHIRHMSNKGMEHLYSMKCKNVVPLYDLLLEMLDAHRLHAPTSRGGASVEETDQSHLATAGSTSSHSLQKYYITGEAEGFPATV
Sequence of Estrogen receptor beta (Homo sapiens) (Q92731 whole entry, looked up): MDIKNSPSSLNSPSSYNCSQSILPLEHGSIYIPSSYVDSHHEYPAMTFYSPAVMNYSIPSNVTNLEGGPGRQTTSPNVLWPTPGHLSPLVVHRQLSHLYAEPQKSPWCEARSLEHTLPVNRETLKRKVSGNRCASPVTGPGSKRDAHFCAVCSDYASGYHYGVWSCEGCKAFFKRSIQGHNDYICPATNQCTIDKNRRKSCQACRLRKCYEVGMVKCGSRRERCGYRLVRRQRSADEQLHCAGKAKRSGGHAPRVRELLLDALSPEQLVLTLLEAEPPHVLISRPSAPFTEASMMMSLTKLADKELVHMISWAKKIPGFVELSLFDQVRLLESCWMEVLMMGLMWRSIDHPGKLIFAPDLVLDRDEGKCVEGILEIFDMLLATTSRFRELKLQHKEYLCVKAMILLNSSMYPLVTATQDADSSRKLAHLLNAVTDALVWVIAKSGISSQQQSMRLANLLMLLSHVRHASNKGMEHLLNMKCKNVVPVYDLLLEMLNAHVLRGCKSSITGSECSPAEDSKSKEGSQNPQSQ

[O-][n+]1ccc(Cl)cc1
inactive: [1] | [2] | [3] | [4] | [5] | [6] | [7] | [8] | [9] | [10] | [11]

C[C@@H](O)[C@H]1C(=O)N2C(C(=O)O)=C(S[C@@H]3CN[C@H](CNS(N)(=O)=O)C3)[C@H](C)[C@H]12
inactive: [1] | [2] | [12] | [13] | [4] | [5] | [6] | [8] | [9] | [14] | [15] | [10] | [16] | [11] | [17] | [18]

C=C[Si]1(C)O[Si](C)(C=C)O[Si](C)(C=C)O[Si](C)(C=C)O1 (configuration not stated)
inactive: [1] | [2] | [3] | [4] | [5] | [6] | [8] | [14] | [15] | [10] | [16] | [11] | [18]
active: [9] 30.6 µM

CCC(C)C1N=C(C)C(C)S1 (configuration not stated)
inactive: [1] | [2] | [3] | [4] | [5] | [6] | [7] | [8] | [9] | [14] | [15] | [10] | [16] | [11] | [18]

CC(C)(Cc1c[nH]c2ccccc12)NCC(O)COc1ccccc1C#N (configuration not stated)
inactive: [1] | [2] | [3] | [4] | [5] | [7] | [8] | [14] | [10] | [18]
active: [16] 29.8 µM | [11] 26.6 µM

O=[N+]([O-])c1ccc(Cl)cc1Cl
inactive: [1] | [2] | [3] | [4] | [5] | [6] | [8] | [9] | [16] | [11] | [18]

OCCCO
inactive: [1] | [2] | [19] | [12] | [4] | [5] | [6] | [7] | [8] | [15] | [10] | [16] | [20] | [11] | [17] | [18]

c1ccc(CN(Cc2ccccc2)Cc2ccccc2)cc1
inactive: [1] | [2] | [3] | [4] | [5] | [6] | [7] | [8] | [9] | [14] | [11] | [18]

CC(=O)S[C@H](C(=O)N[C@H]1Cc2ccccc2[C@H]2CCC[C@@H](C(=O)O)N2C1=O)C(C)C
inactive: [1] | [2] | [3] | [4] | [5] | [6] | [7] | [8] | [9] | [10] | [11] | [18]

CCC(C)CCCC(C)(C)O (configuration not stated)
inactive: [1] | [2] | [3] | [4] | [5] | [6] | [8] | [9] | [15] | [16] | [11] | [18]

C[Si](C)(C)O[Si](C)(C)O[Si](C)(C)C
inactive: [1] | [2] | [3] | [4] | [5] | [6] | [7] | [8] | [9] | [14] | [15] | [11] | [18]

CC(O)C(C)O (configuration not stated)
inactive: [1] | [2] | [3] | [4] | [5] | [6] | [7] | [8] | [9] | [14] | [15] | [10] | [16] | [11] | [18]

CCOc1ccccc1O
inactive: [1] | [2] | [3] | [4] | [5] | [6] | [7] | [8] | [9] | [15] | [10] | [16] | [11] | [18]

O=[N+]([O-])c1ccccc1CCO
inactive: [1] | [2] | [3] | [4] | [5] | [6] | [7] | [8] | [9] | [14] | [15] | [10] | [16] | [11] | [18]

O=C(C1CCCCC1)N1CC(=O)N2CCCc3ccccc3C2C1 (configuration not stated)
inactive: [1] | [2] | [19] | [12] | [4] | [5] | [6] | [8] | [9] | [10] | [16] | [20] | [11] | [17] | [18]

N#C[C@@H]1CC(F)(F)CN1C(=O)CNC1CC2CCC(C1)N2c1ncccn1 (some centres not stated)
inactive: [1] | [2] | [19] | [12] | [4] | [5] | [7] | [8] | [9] | [14] | [15] | [10] | [16] | [20] | [11] | [17]

OCCOc1cccc(OCCO)c1
inactive: [1] | [2] | [3] | [5] | [6] | [8] | [9] | [10] | [16] | [11] | [18]
active: [4] 24.3 µM

Sc1nc(S)nc(S)n1
inactive: [1] | [2] | [3] | [4] | [5] | [6] | [7] | [8] | [9] | [14] | [15] | [10] | [16] | [11] | [18]

Nc1ccc(C(=O)Oc2ccccc2)c(O)c1
inactive: [1] | [2] | [12] | [13] | [5] | [6] | [7] | [8] | [9] | [10] | [16] | [11] | [17] | [18]

CCC1=C(C)CN(C(=O)NCCc2ccc(S(=O)(=O)NC(=O)NC3CCC(C)CC3)cc2)C1=O (configuration not stated)
inactive: [1] | [2] | [19] | [12] | [13] | [4] | [5] | [6] | [7] | [8] | [9] | [14] | [10] | [20] | [11] | [17] | [18]
